# Fam108B inh: mouse Fam108B serine hydrolase inhibitors, primary screen, counter-screen for RBBP9 inhibitor project, biochemical, fluorescence polarization; recombinant Fam108B, FP-Rh probe fluorescence polarization; inhibition, % at 9.51 µM; 300,000 tested, 0.33% active;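 active = inhibition above the screen mean inhibition plus 3 SD, computed separately per campaign, cut at about 18% in these data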;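 note: inhibitors lower polarization as less probe binds the enzyme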
# PAD4 FP inh: human PAD4 inhibitors, primary screen, biochemical, fluorescence polarization, 1536-well format; Protein-arginine deiminase type-4 (Homo sapiens), Q9UM07; recombinant PAD4, RCA probe fluorescence polarization; inhibition, % at 6.36 µM; 330,000 tested, 0.41% active;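 active = percent inhibition above a cutoff equal to the mean of all tested compounds plus 3 SD, cut at about 15% in these data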;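 note: 0% = PAD4 with RCA probe and DMSO and 100% = probe without PAD4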
# PME-1 primary: PME-1 inhibitors via competitive probe labeling, primary screen, biochemical, fluorescence polarization, FP-Rh probe, HTS | AID 2130, 2009 | 320,000 tested, 0.53% active | Protein phosphatase methylesterase 1 (Homo sapiens), Q9Y570 | recombinant PME-1 | inhibition, % at 5.9 µM;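 active = inhibition above the campaign mean of all compounds plus 3 SD, cut at about 26% in these data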;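 note: competitive labeling of PME-1 active site by serine hydrolase directed probe; 0% = PME-1 with DMSO and 100% = wells lacking PME-1 enzyme; inhibitors block probe labeling so polarization falls and inhibition rises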
# LYPLA2 counter: LYPLA2 inhibitors, primary screen, counter-screen for PME1 inhibitor project, biochemical, fluorescence polarization, FP-Rh probe ABPP; recombinant LYPLA2; inhibition, % at 5.9 µM; 320,000 tested, 0.38% active; AID 2177, 2009;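 active = inhibition above the screen-wide mean plus 3 SD, limit set per campaign, cut at about 26% in these data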;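 note: 0% = LYPLA2 with DMSO and 100% = wells lacking LYPLA2 enzyme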
# LYPLA1 inh: LYPLA1 inhibitors, primary screen, counter-screen for PME1 inhibitor project, biochemical, fluorescence polarization, FP-Rh probe ABPP; inhibition, % at 5.9 µM; 320,000 tested, 0.16% active; recombinant LYPLA1; Acyl-protein thioesterase 1 (Homo sapiens), O75608; AID 2174, 2009;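 active = inhibition above the mean of all tested compounds plus 3 SD, set per campaign, cut at about 14% in these data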;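 note: inhibitors block serine hydrolase probe labeling of LYPLA1 so polarization falls; 0% = enzyme with DMSO and 100% = wells lacking LYPLA1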
# Target sequence (O75608 whole entry, looked up): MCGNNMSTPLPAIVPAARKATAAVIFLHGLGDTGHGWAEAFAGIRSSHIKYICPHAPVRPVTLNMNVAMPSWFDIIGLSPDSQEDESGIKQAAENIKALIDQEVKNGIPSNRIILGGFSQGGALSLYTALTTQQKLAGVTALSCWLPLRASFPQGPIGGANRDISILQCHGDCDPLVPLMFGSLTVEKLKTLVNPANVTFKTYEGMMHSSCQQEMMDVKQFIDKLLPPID
# GSTO1 counter: inhibitors of recombinant GSTO1, primary screen, counter-screen for RBBP9 inhibitor project, biochemical, fluorescence polarization; inhibition, % at 5.96 µM; activity-based probe fluorescence polarization; 300,000 tested, 1.1% active; Glutathione S-transferase omega-1 (Homo sapiens), P78417;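 active = inhibition above the campaign mean inhibition plus 3 SD, cut at about 35% in these data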;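 note: 0% = GSTO1-1 with DMSO and 100% = wells lacking GSTO1-1 enzyme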
# Target sequence (P78417 whole entry, looked up): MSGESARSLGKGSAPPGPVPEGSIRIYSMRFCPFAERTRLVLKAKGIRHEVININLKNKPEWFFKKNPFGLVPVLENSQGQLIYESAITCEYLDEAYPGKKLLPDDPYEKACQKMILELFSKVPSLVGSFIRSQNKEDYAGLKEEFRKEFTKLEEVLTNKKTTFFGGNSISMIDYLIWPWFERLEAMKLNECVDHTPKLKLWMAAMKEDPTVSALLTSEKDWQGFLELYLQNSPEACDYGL
# LYPLA2 conf: LYPLA2 inhibitors, retest, confirmation, counter-screen for PME1 inhibitor project, biochemical, fluorescence polarization, FP-Rh probe ABPP. shares compounds with LYPLA2 counter. recombinant LYPLA2. inhibition, % at 5.9 µM. 1,100 tested, 72% active. AID 2232, 2010;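 active = mean inhibition across replicates above the hit cutoff set in the primary screen, cut at about 26% in these data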;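 note: blocked labeling of the enzyme by serine hydrolase FP-Rh probe lowers polarization; 0% = enzyme with DMSO and 100% = wells lacking LYPLA2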
# LYPLA2 ABPP: LYPLA2 inhibitors in proteome, late-stage follow-up, gel-based competitive ABPP, fluorescence, assay provider; rhLYPLA2 in mouse brain proteome, gel ABPP FP-Rh; shares compounds with LYPLA2 counter; AID 652029, 2013; inhibition, % at 20 µM; 150 tested, 30% active;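 active = inhibition of LYPLA2 enzyme probe labeling above about 50%, limit read from the data; inactive = inhibition below that limit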;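 note: loss of FP-Rh probe labeling of the LYPLA2 gel band measured as band density; 0% = DMSO only control band and 100% = blank gel background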
# PAD4 confirm: human PAD4 inhibitors, confirmation, biochemical, fluorescence polarization. shares compounds with PAD4 FP inh. recombinant PAD4, RCA probe fluorescence polarization. 1,200 tested, 28% active. inhibition, % at 6.36 µM;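 active = mean inhibition across replicates above the hit cutoff set by the earlier primary screen, cut at about 15% in these data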;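 note: inhibitors block active-site labeling by the probe so polarization falls; 0% = PAD4 with probe and DMSO and 100% = probe without PAD4 enzyme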
# Starred values were filed as active, the others as inactive; · = not tested or not shown. Most compounds without a hit are left out; they make up all but 1.8% or so of the library.
SMILES,Fam108B inh,PAD4 FP inh,PME-1 primary,LYPLA2 counter,LYPLA1 inh,GSTO1 counter,PAD4 confirm,others
CCOC(=O)C1CCN(Cc2cn(C)nc2-c2ccc(Oc3ccccc3)cc2)CC1,3.4,-1.2,-3.8,3.9,0.2,-1.5,·,
NC1=NC(=Nc2cccc(S(N)(=O)=O)c2)c2ccccc21,0.3,1.0,1.0,1.7,-0.7,7.1,·,
COc1ccccc1NC(=O)C1CCN(S(=O)(=O)c2cccs2)CC1,·,18.0*,16.4,19.1,6.1,·,4.5,
Nc1ccccc1C(=O)NC1CCCNC1=O (stereo not drawn),4.0,28.8*,-1.8,8.2,0.1,3.5,1.1,
COc1cccc(-c2cc(=O)[nH][nH]2)c1,-4.4,38.1*,-0.9,-0.4,-1.2,17.2,-4.8,
Cc1cc(C)cc(NC(=S)/C(=C(\[O-])c2ccc(Cl)s2)[n+]2cccc(C)c2)c1,-2.2,90.0*,-2.9,0.9,0.7,-2.5,-4.5,
CC(=O)N(c1ccc2oc(=O)sc2c1)S(=O)(=O)c1ccccc1,1.2,17.7*,-5.5,5.0,2.5,28.2,14.3,
N#CCCn1[nH]c(-c2ccccc2)cc1=O,-1.7,51.2*,2.1,-2.0,-1.7,38.7*,2.9,
Cc1ccc(OCCN2C(=O)NC3(CCc4ccccc4C3)C2=O)cc1 (stereo not drawn),1.6,-2.2,-7.4,-5.0,-5.5,0.0,·,
COC(=O)CCC(=O)OC1(C)C(=O)C2=COC(c3ccc(OC)cc3)=CC2=C(Br)C1=O (stereo not drawn),1.8,-1.6,-0.2,0.5,-2.5,20.2,·,
OCc1ccccc1SSc1ccccc1CO,-2.4,47.9*,-3.3,-0.8,2.2,20.8,41.5*,
COc1ccc(C(=O)Oc2ccc3oc(=O)sc3c2)cc1,-0.1,48.2*,-2.2,14.9,-1.6,30.6,11.8,
O=C(NC(=S)Nc1ccc(Cl)c(C(=O)O)c1)c1cccc(COc2ccccc2)c1,-3.9,-2.8,-7.7,37.0*,6.6,-3.3,·,LYPLA2 conf=38.0*
O=C1N/C(=C/c2ccc(N3CCOCC3)o2)C(=O)N1c1ccccc1,5.8,119.3*,-1.2,0.6,-5.3,1.3,4.1,
Cc1cc(C(=O)CSc2nc(N)cc(N)n2)c(C)n1C1CC1,-0.4,15.7*,-4.6,-3.1,1.0,18.0,7.7,
CCN(C(=O)Cn1nc(C)c([N+](=O)[O-])c1C)c1c(N)n(Cc2ccccc2)c(=O)[nH]c1=O,0.7,-2.1,-6.0,2.3,-0.9,-1.1,·,
CC(C)C1OC2(C)OC(=N)C1(C#N)C(C#N)(C#N)C2c1ccccc1 (stereo not drawn),12.2,19.2*,12.1,6.6,11.3,11.2,16.0*,
Cc1cccc(NC(=O)CSc2nnc(CNC(=O)c3ccco3)n2C)c1C,-6.2,-0.4,1.2,-6.9,-2.6,6.9,·,
C=CCC(CC=C)(NC(=O)c1ccccc1C)c1ccccc1,-1.4,16.6*,1.1,-5.7,-4.5,12.1,7.6,
CCNC(=S)Nc1cc(OCC)c(NC(=O)c2cccs2)cc1OCC,4.0,0.3,2.7,2.5,-0.3,0.6,·,
COc1ccc(/C=N/OC/C(O)=C(\C#N)c2nc3ccccc3[nH]2)cc1OC,5.0,-4.8,-1.3,-5.5,-7.5,13.7,·,
COc1ccc(S(=O)(=O)N2CCOC2CNC(=O)C(=O)NCCc2ccccc2OC)cc1 (stereo not drawn),3.7,-4.4,-7.1,2.2,0.3,4.2,·,
COc1ccc(C(=O)c2nccc3cc(OC)c(OC)cc23)cc1OC,·,60.5*,21.5,26.3*,8.9,·,25.1*,LYPLA2 conf=16.9
